Laboratory results from PubChem BioAssay (NCI).
The panel holds about 83,000 compounds, 20% with a hit somewhere; the sample as a whole holds those more often.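 Method: cells in 96-well plates; compound added at one concentration; 48 h incubation; percent growth measured; values under 10 scored active.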 A number with no mark means an inactive call. The source made the active and inactive calls.

How the values were obtained:
Assay in all cases: NCI-60 one-dose screen, 48 h (100 = growth as untreated, 0 = no growth, -100 = all killed)
Settings in all cases: 10 µM unless noted
[1] = test system: HT29 colon
[2] = test system: SNB-75 CNS
[3] = test system: SNB-19 CNS
[4] = test system: U251 CNS
[5] = test system: PC-3 prostate
[6] = test system: SK-MEL-5 melanoma
[7] = test system: UACC-62 melanoma
[8] = test system: LOX IMVI melanoma
[9] = test system: SK-MEL-28 melanoma
[10] = test system: SK-MEL-2 melanoma
[11] = test system: EKVX NSCLC
[12] = test system: SN12C renal
[13] = test system: UO-31 renal
[14] = test system: TK-10 renal
[15] = test system: ACHN renal
[16] = test system: CAKI-1 renal
[17] = test system: A498 renal
[18] = test system: CCRF-CEM leukemia
[19] = test system: MOLT-4 leukemia

| SMILES | growth [1] | growth [2] | growth [3] | growth [4] | growth [5] | growth [6] | growth [7] | growth [8] | growth [9] | growth [10] | growth [11] | growth [12] | growth [13] | growth [14] | growth [15] | growth [16] | growth [17] | growth [18] | growth [19] |
| --- | --- | --- | --- | --- | --- | --- | --- | --- | --- | --- | --- | --- | --- | --- | --- | --- | --- | --- | --- |
| C/C(=N\Nc1nc(C)cs1)c1cc2ccccc2o1 | 103% | 119% | 96.4% | 94% | 70.2% | 92% | 85.5% | 85.8% | 110% | 104% | 56.3% | 91.8% | 55.4% | 134% | 86.6% | 75.9% | 99.9% | 79.1% | 85.9% |
| CCOC(=O)Nc1nc2ccc(SCC(C)C)cc2s1 | 9.7% (active) | 74.3% | 49.9% | 34.3% | 36.9% | 34.1% |  | 36.3% | 62.3% | 33.1% | 48.7% | 44.4% | 37.6% | 33% | 45.6% |  | 21.5% | 21.5% | 31.8% |
| COc1ccc2c(c1)c(-c1ccc(-c3cn(C)c4ccc(OC)cc34)[nH]1)cn2C | 48% | 17.9% | 27.2% | -62.9% (active) | -11% (active) | 29.6% | 5.29% (active) | -17.8% (active) | -20.1% (active) | 45.3% | -4.9% (active) | 31.7% | -47.3% (active) | 35.7% | -44.6% (active) | 25.6% | 71.8% | -5.64% (active) | 27.7% |
| COc1cccc(C(=O)OCC(O)C(=O)NC23CC4CC(CC(C4)C2)C3)c1 (configuration not stated) | 101% | 95.2% | 97.2% | 94.1% | 93.3% | 99.2% | 93.4% | 95.4% | 104% | 101% | 97.4% | 95.5% | 87.1% | 96.4% | 97.2% | 99.8% | 96.9% | 86.3% | 95.4% |
| COc1cc2cc(Oc3ccc(NC(=O)Nc4ccccc4)cc3)c(C)nc2cc1OCCN1CCCCC1 | 17% | 74.9% | 91.6% | 21.5% | 82.7% | 84.7% | 95.4% | 78.7% | 91.6% | 100% | 99.8% | 89.9% | 64.3% | 108% | 84.4% | 96.1% | 55.4% | -20.9% (active) | -22.2% (active) |
| CCOC(=O)Cn1c(=O)c2c3ccccc3n(C)c2n2nnc(-c3ccccc3)c12 | 89.1% | 105% | 115% | 87.8% | 76.1% | 74.1% | 72.8% | 86.2% | 86.6% | 97.1% | 85.8% | 81.8% | 81.2% | 129% | 91.8% | 81.2% | 134% | 68.4% | -40.7% (active) |
